TROY NFkB inh – inhibitors of TROY-driven NF-kB signaling, primary screen, Q293 LMP1-TROYcd cells, NF-kB luciferase, uHTS. Q293 LMP1-TROYcd NF-kB luciferase reporter, 4 h. inhibition, % at 10 µM. actives 0.98% (n = 360,000);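 active = compounds whose plate-normalised and pattern-corrected inhibition of the luciferase reporter signal at the single screening dose is 50% or more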
LGR2 inh – inhibitors of bursicon-induced LGR2 CRE-luciferase signal, primary screen, cell-based, HEK293, CRE-luciferase reporter, bursicon stimulation. Drosophila bursicon receptor LGR2 (rickets). bursicon-stimulated, 4 h. inhibition, % at 9.99 µM. actives 0.35% (n = 380,000);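 active = drop in luminescence signal, shown as inhibition above about 50% in the replicate tests, limit read from the data, passing the limit was not always enough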;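 note: agonist challenge used bursicon conditioned medium at about half maximal strength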
TWEAK-Fn14 inh – inhibitors of TWEAK-Fn14 signaling, primary screen, luciferase reporter cells, uHTS; inhibition, % at 10 µM; AID 1159606, 2016; TWEAK-stimulated Fn14 reporter cells, luciferase luminescence, 8 h; actives 2% (n = 360,000); in the data active = inhibition above about 50%
HSP90 inh – HSP90 inhibitors, primary screen, cell lysate, luminescence | Rabbit reticulocyte lysate, luciferase refolding luminescence, 3 h | inhibition, % at 5.6 µM | actives 0.91% (n = 290,000);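 active = inhibition above the screen-wide mean plus 3 SD, computed separately per campaign, cut at about 16% in these data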;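 note: 0% = DMSO wells and 100% = 60 µM geldanamycin wells; inhibitors lower the luminescence because luciferase stays unfolded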
HSP90 confirm – HSP90 inhibitors, confirmation, cell lysate, luminescence; shares compounds with HSP90 inh; rabbit reticulocyte lysate, luciferase refolding luminescence, 3 h; inhibition, % at 5.9 µM; actives 64% (n = 2,300); AID 1846, 2009; in the data active = inhibition above about 18%;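 note: 0% = vehicle wells and 100% = reference inhibitor wells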
luciferase ctr – firefly luciferase inhibitors, HSP90 counter-screen, confirmation, artefact control for HSP90 inhibitor project, biochemical, luminescence, triplicate. shares compounds with HSP90 inh. purified native firefly luciferase. inhibition, % at 5.9 µM. actives 48% (n = 2,300). AID 1847, 2009;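 active = inhibition above the mean inhibition of all tested sample wells plus 3 SD, cut at about 10% in these data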;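 note: 0% = DMSO with luciferase and 100% = wells lacking luciferase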
Target sequence (P08659 whole entry, looked up): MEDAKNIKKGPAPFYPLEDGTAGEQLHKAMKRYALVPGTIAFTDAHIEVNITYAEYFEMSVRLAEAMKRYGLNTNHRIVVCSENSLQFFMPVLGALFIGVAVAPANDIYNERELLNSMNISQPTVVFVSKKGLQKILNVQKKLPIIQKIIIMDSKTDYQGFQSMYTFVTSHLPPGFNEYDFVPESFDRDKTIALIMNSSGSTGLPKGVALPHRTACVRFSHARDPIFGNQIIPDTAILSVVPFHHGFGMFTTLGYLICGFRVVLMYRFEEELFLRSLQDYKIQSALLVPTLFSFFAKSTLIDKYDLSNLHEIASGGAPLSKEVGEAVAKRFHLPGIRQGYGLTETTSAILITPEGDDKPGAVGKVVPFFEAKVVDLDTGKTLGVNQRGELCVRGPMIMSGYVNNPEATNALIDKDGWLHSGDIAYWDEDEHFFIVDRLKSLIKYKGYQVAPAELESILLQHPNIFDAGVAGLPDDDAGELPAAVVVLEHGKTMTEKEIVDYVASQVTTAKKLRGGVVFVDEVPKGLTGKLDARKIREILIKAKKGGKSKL
Active calls of the source: *; ? = inconclusive; . = not tested or not shown. Hits are enriched below; roughly 2.2% of the tested compounds scored in any of these assays.

SMILES	TROY NFkB inh	LGR2 inh	TWEAK-Fn14 inh	HSP90 inh	HSP90 confirm	luciferase ctr
COc1ccccc1S(=O)(=O)N(C)C[C@@H]1OCc2cn(nn2)CCCC(=O)N([C@@H](C)CO)C[C@@H]1C	.	-27	.	.	.	.
O=C(N/N=C/c1cccc(O)c1)c1ccc2c(c1)OCCO2	15	13	69*	48*	59*	39*
COc1ccc(-c2cn3c(C)c(C(=O)Nc4cccc(C)n4)sc3n2)cc1	3	-41	31	77*	73*	7
Cn1cccc1/C=C1\CCc2ccccc2C1=O	24	60*	76*	39*	64*	67*
Cn1c(=O)[nH]c(=O)c2c1nc(N1CCCCC1)n2C/C=N/Nc1ccc(C(=O)O)cc1	18	11	17	41*	29*	36*
C[C@H]1CCCCO[C@H](CN(C)C(=O)C2CCCCC2)[C@@H](C)CN([C@@H](C)CO)C(=O)c2cc(NS(C)(=O)=O)ccc2O1	.	-8	.	.	.	.
O=C(CSc1nnc(-c2ccncc2)o1)Nc1cc(F)ccc1F	-20	-24	-11	.	.	.
COc1ccc(C(=O)Nc2nc3ccccc3[nH]2)cc1	69*	90*	89*	74*	86*	80*
CC(C)(C)N=C1NN=C(c2cc3ccccc3o2)CS1	70*	-17	63*	20*	29*	23*
CN(C)c1ccc(/C=C/C=C2/SC(=S)N(c3ccccc3)C2=O)cc1	-48	.	13	34*	21*	12*
O=C(Nc1ccc(C(=O)N2CCCC2)cc1)c1cccc(C(F)(F)F)c1	-11	-25	-23	21*	-8	-13
O=C1N/C(=C/c2cccn2-c2ccccc2)C(=O)N1Cc1ccc(F)cc1	0	29	1	7	.	.
COc1ccccc1C=Cc1ccnc2ccccc12	4	-10	23	.	.	.
O=C(N[C@H]1CC[C@H](CCNC(=O)C2CCCCC2)O[C@H]1CO)c1ccncc1	.	3	.	.	.	.
CNC(=O)C[C@@H]1CC[C@H]2[C@@H](COc3ccc(NC(=O)c4ccc(F)cc4)cc3C(=O)N2C)O1	.	5	.	.	.	.
CC(=O)N(CCC(Cc1ccccc1)c1ccco1)Cc1ccco1 (stereo unspecified)	6	-6	14	22*	4	2
Cc1ccc(S(=O)(=O)N2C[C@H](O)COC[C@H]3O[C@H](CC(=O)NCCN4CCCCC4)CC[C@@H]32)cc1	.	7	.	.	.	.
Nc1nc(Cl)cc(NCCc2ccc(O)cc2)n1	2	-29	-1	-1	.	.
C[C@H](CO)N1C[C@H](C)[C@H](CN(C)Cc2ccncc2)Oc2ncc(C#CCC3CCCC3)cc2C1=O	.	-12	.	.	.	.
COc1ccc(NC(=O)Nc2ccc3c(c2)C(=O)N([C@@H](C)CO)C[C@@H](C)[C@@H](CN(C)C(=O)Nc2cccc4ccccc24)OCCCC[C@H](C)O3)cc1	.	-17	.	.	.	.
O=C(COC(=O)c1ccccc1[N+](=O)[O-])c1ccc(C2CCCCC2)cc1	78*	.	81*	51*	63*	79*
Cc1noc(C)c1NC(=O)Nc1ccc2c(c1)C(=O)N([C@@H](C)CO)C[C@H](C)[C@H](CN(C)S(C)(=O)=O)O2	.	-7	.	.	.	.
CCCNC1=C(N(C(C)=O)c2cccc(F)c2)C(=O)c2ccccc2C1=O	18	12	79*	82*	-5	-11
O=C(NCc1ccc(F)cc1)C1CCCN1C(=O)Nc1cccc(F)c1 (stereo unspecified)	8	2	7	24*	-1	-3
COCC(=O)NC[C@H]1[C@@H](c2ccccc2)[C@@H](CO)N1C(C)=O	.	-10	.	.	.	.
SMILES	TROY NFkB inh	LGR2 inh	TWEAK-Fn14 inh	HSP90 inh	HSP90 confirm	luciferase ctr
Cc1cc(/C=N/NC(=O)c2cccc(F)c2)c(C)n1-c1ccccc1	15	-71	39	25*	48*	47*
CC(O)CNC(=S)Nc1ccccc1 (stereo unspecified)	-7	-1	4	23*	-6	-13
C#CCOCCOCCOCCNc1nc(N2CCN(C(=O)CCCCCCCCCCNC(=O)[C@@H](CCC(=O)O)n3cc(CCCCCN)nn3)CC2)nc(N2CCN(C(=O)CCCCCCCCCCNC(=O)[C@H](CCCCN)n3cc(C[C@@H](C)CC)nn3)CC2)n1	13	.	-5	.	.	.
CN=c1scc(-c2ccc(Br)cc2)n1C	-15	.	9	-8	.	.
O=C(COC(=O)c1ccc2[nH]c3c(c2c1)CCCC3)Nc1ccccc1Cl	27	11	-45	2	.	.
Oc1c(C=Nc2ccccc2)sc2ccccc12	37	?	67*	38*	84*	80*
COc1ccccc1C#Cc1ccc2c(c1)O[C@@H](CN(C)C)[C@H](C)CN([C@H](C)CO)S2(=O)=O	.	-1	.	.	.	.
Cc1ccc(-c2cnc(-c3ccncc3)o2)cc1	-39	.	-16	-1	.	.
CC1CCN(c2ccc(-c3cccc(NC(=O)C(F)(F)F)c3)nn2)CC1	83*	97*	101*	19*	56*	-18
C[C@@H]1CN([C@H](C)CO)C(=O)c2cc(C3=CCCCC3)cnc2O[C@H]1CN(C)C(=O)Cc1ccncc1	.	-3	.	.	.	.
Cc1cccc(N=C2NN=C(c3ccc4c(c3)OCCO4)CS2)c1	57*	3	54*	28*	40*	34*
CC(C)(C)N=C1NN=C(c2ccc(Cl)cc2)CS1	62*	-31	65*	20*	22*	22*
C[C@H]1CN([C@@H](C)CO)C(=O)c2cccc(NC(=O)NC3CCCCC3)c2O[C@H]1CN(C)S(C)(=O)=O	.	8	.	.	.	.
COc1ccc(CN(C)C[C@@H]2OCCCC[C@H](C)Oc3ccc(NS(=O)(=O)c4ccc(C)cc4)cc3C(=O)N([C@@H](C)CO)C[C@@H]2C)cc1	.	-15	.	.	.	.
Nc1ccc(-c2nc3ccc(C(=O)O)cc3s2)cc1	21	102*	97*	100*	101*	92*
COc1ccc2c3c(n(C)c2c1)[C@H](CO)N(C)CC31CCN(CC2CC2)CC1	.	-1	.	.	.	.
CCCCCCOC(=O)CCc1c(C)nc(N)[nH]c1=O	.	-10	-8	7	.	.
C[C@H]1CN([C@@H](C)CO)C(=O)c2cc(NC(=O)CCC(F)(F)F)ccc2O[C@@H]1CN(C)Cc1ccc(Cl)c(Cl)c1	.	24	.	.	.	.
COc1ccc(N(C)C(=O)Nc2ccc3c(c2)nnn3C)cc1	-4	11	9	3	.	.
CCOc1ccc(Nc2nc(-c3sc(N)nc3C)cs2)cc1	-12	-15	-16	20*	1	-21
O=C(Nc1ccc2ccccc2c1)c1ccccc1O	59*	76*	90*	39*	54*	46*

Screens (PubChem)
